A short description of test [1]: E. coli DRC41 culture turbidity changes, primary screen, E. coli filamentation inducer project, strain DRC41, OD650, 48 h (AID 1152).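 Also: E. coli MC1000 strain DRC41 lacking acrAB efflux pump and sulA.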 Conditions: E. coli DRC41 (acrAB sulA), higher = more signal, called active from +8 up or from −8 down.
The nature of test [2]: small-molecule binders of probe aLefty1, primary screen, biochemical, small-molecule microarray, 635/667 nm fluorescence (AID 1153).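 Also: score merges spot fluorescence with signal-to-noise ratio from the scanned slide images.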 Conditions: higher = more signal.
Test [3] in a line: PSAC antagonists in infected red cells, primary screen, cell-based, P. falciparum Indochina, OD700, 1 h (AID 1154). Conditions: P. falciparum Indochina infected RBC osmotic lysis, higher = more signal, called active from +8 up or from −8 down.
Test [4] can be described thus: PSAC antagonists in infected red cells, primary screen, cell-based, P. falciparum Indochina, OD700, 2 h (AID 1155).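 Also: lysis reports solute entry through the parasite surface anion channel PSAC; channel blockers reduce lysis of infected cells.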 Conditions: P. falciparum Indochina infected erythrocytes, osmotic lysis OD700; higher = more signal, called active from +8 up or from −8 down.
The nature of test [5]: osmotic lysis modulators in infected erythrocytes, primary screen, PSAC antagonist project, cell-based, P. falciparum Indochina, OD700, 3 h (AID 1156). Conditions: higher = more signal, called active from +8 up or from −8 down.
Test [6] in a line: PSAC antagonists in infected red cells, primary screen, cell-based, P. falciparum Indochina, OD700, 18 h (AID 1157). The conditions noted are these: P. falciparum Indochina infected erythrocytes, osmotic lysis OD700, 18 h; higher = more signal, called active from +8 up or from −8 down.
Test [7] is described as follows: modulators of S6 phosphorylation in cells, primary screen, cell-based, A549, cytoblot, luminescence, serum-stimulated (AID 1158).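 Also: serum-stimulated A549 lung adenocarcinoma cells; signal is phosphorylated S6 detected by cytoblot immunostaining with HRP secondary.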 Conditions: A549 phospho-S6 cytoblot, 5 h, higher = more signal.
Test [8] addresses NADPH oxidase 2 (Homo sapiens) (UniProt P04839). In words: NOX2-dependent H2O2 signal modulators, primary screen, NOX inhibitor project, cell-based, HEK293-NOX2, PMA-stimulated, Amplex Red fluorescence (AID 1159). Also: test concentration not given here. The conditions noted are these: 45 min, higher = more signal, called active from +8 up or from −8 down.
Test [9] deals with NADPH oxidase 4 (Homo sapiens) (UniProt Q9NPH5). As to the kind of experiment: NOX4-dependent H2O2 signal modulators, primary screen, NOX inhibitor project, cell-based, HEK293-NOX4, tetracycline-induced, Amplex Red fluorescence (AID 1160). Conditions: 45 min, higher = more signal, called active from +8 up or from −8 down.
The target of test [10] is NADPH oxidase 5 (Homo sapiens) (UniProt Q96PH1). In words: NOX5-dependent H2O2 signal modulators, primary screen, NOX inhibitor project, cell-based, HEK293-NOX5, Amplex Red fluorescence (AID 1161). Conditions: HEK293-NOX5, ionomycin, 45 min, higher = more signal.

Active and inactive are the calls of the source.

This passage reports z-score and composite z-score results from PubChem BioAssay.

Sequence of NADPH oxidase 4 (Homo sapiens) (Q9NPH5 whole entry, looked up): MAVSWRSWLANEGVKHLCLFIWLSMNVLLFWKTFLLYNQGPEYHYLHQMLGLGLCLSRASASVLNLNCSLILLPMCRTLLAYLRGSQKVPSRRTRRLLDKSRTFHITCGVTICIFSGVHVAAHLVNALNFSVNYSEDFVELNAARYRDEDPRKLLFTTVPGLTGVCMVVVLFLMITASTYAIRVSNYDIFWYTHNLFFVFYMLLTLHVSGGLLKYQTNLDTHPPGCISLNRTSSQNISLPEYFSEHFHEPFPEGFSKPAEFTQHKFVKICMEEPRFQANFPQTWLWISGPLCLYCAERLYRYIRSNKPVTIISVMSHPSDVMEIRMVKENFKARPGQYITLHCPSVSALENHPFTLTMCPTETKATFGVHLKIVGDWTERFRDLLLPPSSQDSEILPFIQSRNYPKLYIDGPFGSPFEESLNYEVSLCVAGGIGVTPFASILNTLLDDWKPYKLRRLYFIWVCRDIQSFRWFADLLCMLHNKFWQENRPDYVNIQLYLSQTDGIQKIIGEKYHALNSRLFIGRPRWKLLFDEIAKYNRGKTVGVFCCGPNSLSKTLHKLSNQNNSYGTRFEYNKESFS
Sequence of NADPH oxidase 2 (Homo sapiens) (P04839 whole entry, looked up): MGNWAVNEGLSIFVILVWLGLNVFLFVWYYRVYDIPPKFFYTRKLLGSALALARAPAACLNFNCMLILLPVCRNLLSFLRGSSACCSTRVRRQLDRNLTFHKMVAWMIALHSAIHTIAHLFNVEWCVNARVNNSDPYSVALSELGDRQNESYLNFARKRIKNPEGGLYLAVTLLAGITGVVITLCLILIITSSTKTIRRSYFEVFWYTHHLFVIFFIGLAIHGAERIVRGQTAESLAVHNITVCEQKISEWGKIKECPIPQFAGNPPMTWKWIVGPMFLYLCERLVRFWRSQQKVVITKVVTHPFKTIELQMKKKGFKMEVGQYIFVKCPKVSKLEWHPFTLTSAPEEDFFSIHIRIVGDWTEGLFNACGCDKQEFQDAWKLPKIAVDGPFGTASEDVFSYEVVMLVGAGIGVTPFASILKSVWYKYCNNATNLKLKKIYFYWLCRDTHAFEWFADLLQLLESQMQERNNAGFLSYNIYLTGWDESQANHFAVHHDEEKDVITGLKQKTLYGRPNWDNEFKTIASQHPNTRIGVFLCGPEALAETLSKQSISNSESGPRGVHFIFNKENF
Sequence of NADPH oxidase 5 (Homo sapiens) (Q96PH1 whole entry, looked up): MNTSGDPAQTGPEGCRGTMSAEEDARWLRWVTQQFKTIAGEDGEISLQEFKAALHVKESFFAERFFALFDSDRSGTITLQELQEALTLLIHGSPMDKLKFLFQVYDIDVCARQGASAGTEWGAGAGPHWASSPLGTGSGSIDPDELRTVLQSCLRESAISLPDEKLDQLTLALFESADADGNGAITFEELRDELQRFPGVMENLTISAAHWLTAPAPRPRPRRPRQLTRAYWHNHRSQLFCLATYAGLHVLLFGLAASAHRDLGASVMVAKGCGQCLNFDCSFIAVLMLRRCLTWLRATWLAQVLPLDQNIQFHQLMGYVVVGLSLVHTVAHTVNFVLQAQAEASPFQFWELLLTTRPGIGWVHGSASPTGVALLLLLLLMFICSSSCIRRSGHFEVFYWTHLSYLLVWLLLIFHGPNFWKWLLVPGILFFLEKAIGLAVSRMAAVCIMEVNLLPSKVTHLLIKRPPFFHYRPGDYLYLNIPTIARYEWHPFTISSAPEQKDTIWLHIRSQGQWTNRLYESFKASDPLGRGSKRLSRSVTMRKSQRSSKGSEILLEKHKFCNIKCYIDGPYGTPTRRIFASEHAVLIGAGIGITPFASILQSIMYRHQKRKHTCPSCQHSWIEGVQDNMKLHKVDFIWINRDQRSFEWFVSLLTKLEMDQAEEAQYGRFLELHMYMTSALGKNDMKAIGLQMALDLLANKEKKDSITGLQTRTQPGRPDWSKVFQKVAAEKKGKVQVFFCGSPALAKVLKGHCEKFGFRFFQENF

Consider `C=CCOC(=O)[C@H]1[C@@H]2C(=O)O[C@@H](c3ccccc3)[C@@H](c3ccccc3)N2[C@@H](c2ccc(OCCOC(=O)[C@@H]3C[C@@H]4C(=O)N[C@@H](CC(C)C)C(=O)N4[C@@H]3c3ccc(O)cc3)cc2)[C@]12C(=O)Nc1ccccc12`, for which the z-score in test [1] is 0.204 (inactive); in test [3], 3.03 (inactive); in [4] it was 1.3 (inactive); in test [5] it was 4.45 (inactive); in [6], 1.04 (inactive); in test [7], -0.197. Further, the figures for the z-score in [8], in [9] and in [10] were 1.63 (inactive), 1.18 (inactive) and 1.49, respectively. The composite z-score in test [2] is 0.439.

In the case of `C=C(CCCC)/C(=C/C[C@@H](OC(=O)c1ccncc1)c1ccc(OCCO)cc1)c1cc(C(=O)OC)ccc1OC`, the z-score in test [1] was 0.4 (inactive); in test [3], 17.3 (active); in test [4], 3.18 (inactive); in test [5], 1.85 (inactive); in test [6], 0.969 (inactive); in [7], 0.377. In addition, the z-score is -1.61 (inactive) in [8], -0.665 (inactive) in [9] and -1.9 in test [10]. The composite z-score in test [2] is -0.0984.

With `C=C(CCCC)/C(=C/C[C@H](OC(C)=O)c1ccccc1OCCO)c1cc(C(=O)OC)ccc1OC`, the z-score in test [1] is 1.02 (inactive); in test [3], 15.1 (active); in [4], 0.621 (inactive); in test [5] it was 2.54 (inactive); in test [6], -1.43 (inactive); in test [7] it was 0.708. The z-score in [8] was 0.254 (inactive); in test [9] it was 0.101 (inactive); in test [10] it was -1.92. The molecule also came in with a composite z-score in [2] of -0.0046.

Regarding `COCCOC(=O)N1C(=O)[C@@]2(c3cc(C#CCNC(N)=O)ccc31)[C@H](C(=O)N1CCN(c3ncccn3)CC1)[C@H]1C(=O)O[C@H](c3ccccc3)[C@H](c3ccccc3)N1[C@@H]2c1ccc(OCCO)cc1`, the z-score was -0.492 (inactive) in test [1]; 6.11 (inactive) in test [3]; 1.93 (inactive) in test [4]; 1.26 (inactive) in test [5]; 0.778 (inactive) in test [6]; -0.319 in [7]. The values for the z-score in test [8], in test [9] and in test [10] were 1.64 (inactive), 0.971 (inactive) and -0.121, respectively. Moreover, the composite z-score in [2] was found to be 0.267.

For `COC(=O)[C@@]1(CCC(=O)OC(C)(C)C)N=C(c2ccc(OCCCO)cc2)O[C@H]1c1ccccc1N=[N+]=[N-]`, the z-score was -0.871 (inactive) in [1]; 28.2 (active) in test [3]; 25.2 (active) in [4]; 1.67 (inactive) in [5]; 5.1 (inactive) in test [6]; -0.117 in [7]. In addition, the z-score was -2.9 (inactive) in test [8], 0.248 (inactive) in [9] and -2.56 in [10]. Also, the composite z-score in test [2] was -0.39.

On to `COc1ccccc1CN1C(=O)c2ccccc2[C@@H](C(=O)NC2CC2)[C@@H]1c1ccc(CO)cc1`, for which the z-score in test [1] is 0.818 (inactive); in test [3], 2.49 (inactive); in test [4], 0.873 (inactive); in [5] it was 1.59 (inactive); in test [6] it was 0.818 (inactive); in test [7], -0.291. Further, the results for the z-score in test [8], in test [9] and in [10] were 0.211 (inactive), 0.48 (inactive) and 0.718, respectively. The molecule also gave a composite z-score in test [2] of 0.16.

Turning to `COc1cccc(-c2cccc(=O)o2)c1`, the z-score in test [1] was 0.0997 (inactive); in test [3], 10.4 (active); in [4], 1.6 (inactive); in test [5], -0.685 (inactive); in [6] it was 0.611 (inactive); in test [7], -0.684. Moreover, the figures for the z-score in test [8], in test [9] and in [10] were 0.705 (inactive), -1.15 (inactive) and -1.47, respectively. In [2], this molecule showed a composite z-score of 0.565.

For `CC(=O)NCCCC[C@@H]1NC(=O)[C@H]2C[C@@H](C(=O)NCCCCCCNC(=O)CS)[C@@H](c3ccc(O)cc3)N2C1=O`, the z-score was 0.0783 (inactive) in test [1]; 4.2 (inactive) in [3]; 0.507 (inactive) in test [4]; 3.45 (inactive) in test [5]; 0.301 (inactive) in [6]; -0.371 in test [7]. The z-score in [8] is 0.294 (inactive); in test [9], -0.187 (inactive); in [10], 0.673. Further, in test [2], the composite z-score was 0.132.

On to `C=C[C@H](CO)NS(=O)(=O)c1ccc(Br)cc1`, for which the z-score was 1.25 (inactive) in test [1]; -0.261 (inactive) in test [3]; -0.102 (inactive) in test [4]; -0.154 (inactive) in test [5]; 0.325 (inactive) in [6]; 0.0242 in test [7]. Moreover, the z-score in test [8] was 2.3 (inactive); in [9] it was 0.447 (inactive); in [10], 0.264. In addition, the composite z-score in [2] is -0.24.

As for `COCCOC(=O)N1C(=O)[C@@]2(c3cc(C#CCCO)ccc31)[C@H](C(=O)N1CCCCCCC1)[C@H]1C(=O)O[C@H](c3ccccc3)[C@H](c3ccccc3)N1[C@@H]2c1ccc(OCCO)cc1`, the z-score in test [1] is 0.712 (inactive); in [3], 7.78 (inactive); in [4], 1.37 (inactive); in [5] it was -1.22 (inactive); in test [6] it was 0.982 (inactive); in test [7], -0.215. The z-score is 0.931 (inactive) in test [8], 0.94 (inactive) in [9] and 0.603 in test [10]. The composite z-score in test [2] amounted to 2.45.

For `CC1CC/C=C\[C@H]2OC34C=CCN(C(C)(C)C)C(=O)[C@H]3N(C(C)CO)C(=O)[C@@H]4C2C(=O)O1` (stereo not given in full), the z-score in [1] is -0.265 (inactive); in test [3], 1.42 (inactive); in [4], 0.576 (inactive); in test [5], 0.545 (inactive); in test [6], 0.355 (inactive); in test [7], 0.021. Besides, the results for the z-score in [8], in [9] and in test [10] were 0.499 (inactive), -0.812 (inactive) and 1.65, respectively. This molecule gave a composite z-score in test [2] of -0.0984.

Turning to `O=C1O[C@@H](c2ccccc2)[C@@H](c2ccccc2)N2[C@@H](c3ccccc3OCCO)[C@]3(C(=O)Nc4ccccc43)[C@@H](C(=O)Nc3nc4ccccc4s3)[C@H]12`, the z-score in test [1] is 0.533 (inactive); in test [3] it was 2.02 (inactive); in [4], 1.59 (inactive); in [5], 0.0197 (inactive); in test [6], -1.52 (inactive); in test [7] it was 1.53. For the same molecule, the z-score in test [8] is 0.188 (inactive); in test [9] it was -0.547 (inactive); in test [10], -1.6. Also, the composite z-score in [2] came to 1.14.
